# Experimental data published in the supplement of paper PMC6555819.
# How the values were obtained:
# Assay in all cases: PBM binding z-score (relative to random genomic background probes); higher = stronger binding; sequences stand for … in GC…GCGATTGACAGCGTAGAATGAAGG
# [1] = test system: PPARg:RXRa DBDmut IVT, anti-RXR (DBD mutation: RXRa K156A/R161A, NR concentration 270 nM, RXRa partner concentration 90 nM)
# Procedure, shortened: (§1)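 On custom Agilent 4×180K arrays, double-stranded probes with 34-nt variable regions carried direct-repeat seeds, single-nucleotide variants, half-site ablations or random human genomic background. Ligand-free nuclear receptor dimers were applied for 1 h, and binding was read with antibodies against each partner (one per run). Binding z-scores come from regression-normalized fluorescence, with the random background probes as reference.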
# [2] = test system: PPARg:RXRa IVT, anti-PPARg (NR concentration 270 nM, RXRa partner concentration 90 nM)
# Procedure, shortened: as §1
# [3] = test system: PPARg DBDmut:RXRa IVT, anti-PPARg (DBD mutation: PPARg1 K132A/R137A, NR concentration 270 nM, RXRa partner concentration 90 nM)
# Procedure, shortened: as §1
# [4] = test system: PPARg DBDmut IVT, anti-PPARg (DBD mutation: PPARg1 K132A/R137A, NR concentration 270 nM)
# Procedure, shortened: as §1
# [5] = test system: PPARg homodimer (NR concentration 180 nM)
# Procedure, shortened: as §1
# [6] = test system: PXR:RXRa (NR concentration 270 nM, RXRa partner concentration 90 nM)
# Procedure, shortened: as §1
# [7] = test system: PXR homodimer (NR concentration 270 nM)
# Procedure, shortened: as §1
# [8] = test system: RARa:RXR (NR concentration 270 nM, RXRa partner concentration 90 nM)
# Procedure, shortened: as §1
# [9] = test system: RARa homodimer (NR concentration 270 nM)
# Procedure, shortened: as §1
# [10] = test system: RARb:RXRa (NR concentration 270 nM, RXRa partner concentration 90 nM)
# Procedure, shortened: as §1
# [11] = test system: RARb homodimer (NR concentration 270 nM)
# Procedure, shortened: as §1
# [12] = test system: RARg:RXRa (NR concentration 270 nM, RXRa partner concentration 90 nM)
# Procedure, shortened: as §1
# [13] = test system: RARg homodimer (NR concentration 270 nM)
# Procedure, shortened: as §1
# [14] = test system: RXRa DBDmut IVT, anti-RXR (DBD mutation: RXRa K156A/R161A, NR concentration 90 nM)
# Procedure, shortened: as §1
# [15] = test system: RXRa homodimer (NR concentration 180 nM)
# Procedure, shortened: as §1
# [16] = test system: THRa:RXRa (NR concentration 90 nM, RXRa partner concentration 90 nM)
# Procedure, shortened: as §1
# [17] = test system: THRa homodimer (NR concentration 90 nM)
# Procedure, shortened: as §1
# [18] = test system: VDR:RXRa (NR concentration 270 nM, RXRa partner concentration 90 nM)
# Procedure, shortened: as §1
# [19] = test system: VDR homodimer (NR concentration 270 nM)
# Procedure, shortened: as §1
Sequence,PBM binding z-score [1],PBM binding z-score [2],PBM binding z-score [3],PBM binding z-score [4],PBM binding z-score [5],PBM binding z-score [6],PBM binding z-score [7],PBM binding z-score [8],PBM binding z-score [9],PBM binding z-score [10],PBM binding z-score [11],PBM binding z-score [12],PBM binding z-score [13],PBM binding z-score [14],PBM binding z-score [15],PBM binding z-score [16],PBM binding z-score [17],PBM binding z-score [18],PBM binding z-score [19]
CCTGGCAGGCCAATCTGGGTCACTCAAGGCTTGA,3.55,4.78,-0.588,-0.975,0.0231,0.725,-0.786,1.11,-1.09,1.64,2.28,1.11,1.5,-0.376,0.545,3.8,0.481,0.406,-0.15
CCTACTGGGCCAAAAGTCATTGATTCCAATGCTC,4.9,4.42,-0.0689,-0.159,0.216,-0.153,-0.589,0.273,0.25,0.447,0.0261,0.13,0.053,0.0698,0.153,-0.256,-0.418,-0.0662,-0.212
ACTATTAGGTGACTTAGGGCAACCGATACGACGC,4.96,3.9,1.48,0.993,0.861,0.146,0.0513,0.9,1,1.31,1.39,1.18,1.29,0.234,0.903,2.76,0.89,0.474,-0.344
CCGAGTGGGGCAAAGGTTACCATACTCAGTACGA,4.47,6.13,0.0641,-0.366,3,2.82,0.105,4.13,0.606,2.44,2.45,3.55,1.75,0.25,3.67,1.86,-0.359,1.49,0.16
CCTTACGGGTCAAGCTTATAGCACGGGTGGTACG,2.26,3.48,0.116,-0.188,1.56,2.77,-0.265,3.81,0.95,4.05,2.82,4.93,4.64,1.11,5.08,2.23,-0.294,3.11,0.754
GCTAGTTGGTCAGTAAAAGGACACACACCGGTCG,0.16,0.5,0.0692,-0.305,0.811,-0.134,0.246,0.153,0.849,1.61,2.31,1.15,1.73,-0.384,0.00337,0.856,0.41,-0.213,0.256
ACTTACGGGTCAACGAGGTTATTGCACGCGTATA,3.11,3.97,1.27,2.63,3.35,5.53,5.35,5.36,1.38,4.19,3.55,5.66,4.9,3.01,6.27,4.05,1.2,8.05,4.35
TCTGCTAGGTCAACAATGGTCAGCTAATCTGCTA,4.05,4.05,0.64,0.264,1.23,1.94,-0.276,2.29,-0.189,4.11,3.37,4.13,4.92,1.33,2.64,3.08,0.805,1.84,-0.0461
AGAATGTGGTTATACGTAGATCAGGGAAGAAAGT,-0.104,0.38,1.04,0.755,0.355,0.214,0.82,0.282,0.734,0.0601,0.494,0.184,0.305,0.187,-0.0859,0.207,0.0442,0.0519,-0.179
TCTTGTAGATCAAGCAGGTTAGGAAAGCCTGAGT,1.57,0.595,0.172,-0.0543,-0.235,-0.00169,0.0817,0.204,-0.0735,-0.0169,0.012,-0.289,-0.589,0.37,-0.0446,0.0299,-0.467,0.203,0.231
TAGCCTATGTCATGCGGGCCAGTATAGTGTCGGC,-0.318,0.0427,-0.339,-0.807,-1.01,-0.639,-1.13,-0.718,-1.4,0.113,-0.116,-0.1,-0.059,-0.904,0.0276,-0.313,-0.992,-0.45,-0.661
CCTTTCGGGTCACGAGGTTATAGCACGACGAGCG,3.85,5.47,3.53,2.42,2.82,4.93,0.795,6.44,0.862,4.99,4.31,6.29,5.8,2.08,7.39,4.52,3.83,5.31,2.77
TCTGCTAGGTCAGTTGGTCAGCTAGCGAGCTGCC,2.78,3.15,-0.34,-0.0427,-0.0101,0.114,-0.917,0.452,-1.22,3.38,2.51,2.7,3.71,0.477,0.644,1.18,-0.284,-0.184,-0.49
AGTCAAAGTTCACTAGGTCACGTAAGATTCAGCT,5.56,6.73,1.41,1.03,4.02,5.52,3.91,5.75,1.46,5.27,5.29,6.62,7.17,4.43,5.44,3.72,2.54,5.1,4.43
CCTACTGGGCCATCACGTCATTGATATCAACGTT,4.36,3.56,0.399,0.151,0.3,-0.248,0.0325,0.0611,-0.31,0.25,0.0558,0.0905,0.383,-0.0697,-0.108,-0.192,0.107,-0.314,-0.136
